Mtb RmlCD inh = M. tuberculosis RmlC/RmlD coupled enzyme inhibitors, primary screen, biochemical, compound mixtures, 384-well, from 1536-well plates | dTDP-4-dehydrorhamnose reductase (Mycobacterium tuberculosis (strain ATCC 25618 / H37Rv)) … | RmlC+RmlD coupled enzyme assay, percent inhibition; primary screen in compound mixtures | inhibition, % at 3.6 µM | 0.03% of 160,000 active | AID 1533, 2009; in the data active = inhibition mostly above about 34%, no sharp cut-off
Target sequence (P9WH09 whole entry, looked up): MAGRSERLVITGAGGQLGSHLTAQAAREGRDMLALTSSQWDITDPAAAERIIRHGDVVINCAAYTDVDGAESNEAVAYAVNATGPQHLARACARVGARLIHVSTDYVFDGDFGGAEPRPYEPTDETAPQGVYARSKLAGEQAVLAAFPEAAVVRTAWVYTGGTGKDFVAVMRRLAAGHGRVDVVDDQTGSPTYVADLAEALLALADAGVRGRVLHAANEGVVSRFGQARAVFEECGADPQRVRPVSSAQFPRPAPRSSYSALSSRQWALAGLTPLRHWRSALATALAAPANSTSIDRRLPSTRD
Target sequence (P9WH11 whole entry, looked up): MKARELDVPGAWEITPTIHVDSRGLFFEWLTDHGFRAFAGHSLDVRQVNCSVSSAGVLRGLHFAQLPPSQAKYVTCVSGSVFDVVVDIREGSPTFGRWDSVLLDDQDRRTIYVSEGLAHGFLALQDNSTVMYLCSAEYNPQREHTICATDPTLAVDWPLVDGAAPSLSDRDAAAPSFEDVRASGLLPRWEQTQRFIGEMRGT
RecA splice inh = Mtb RecA intein splicing inhibitors, primary screen, biochemical, fluorescence, HTS; cell-free RecA intein splicing; inhibition, % (no concentration beside the values); 0.75% of 290,000 active; AID 2221, 2009; in the data active = inhibition above about 30%;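 note: 0% = vehicle wells and 100% = reference inhibitor control wells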
Starred values were filed as active, the others as inactive; / = no result shown. Rows were chosen to be rich in hits. Some 0.77% of all compounds tested hit in one or more screens of this group.

SMILES | Mtb RmlCD inh | RecA splice inh
NC(=O)c1nn(-c2ccccc2)nc1N | 79* | -1
O=[N+]([O-])c1cccc(C=Nc2cccc3ccccc23)c1O | / | 38*
Cn1c(N)nc2ccccc2c1=O | 4 | 6
N#CCCn1cc(C(=O)N2CCCCC2)c(-c2cccc([N+](=O)[O-])c2)n1 | / | -3
CN1CCN(c2nc3cc(C(F)(F)F)ccc3n3cccc23)CC1 | / | -1
Cc1ccc(SC2=C(Sc3ccc(C)cc3)C(=O)c3ccccc3C2=O)cc1 | / | 12
Clc1ccc(CO/N=C(\Cn2ccnc2)c2ccc(Cl)cc2Cl)c(Cl)c1 | / | 32*
CCOc1cc(C2C3=C(CCCC3=O)NC3=C2C(=O)CCC3)cc(Cl)c1O | / | -6
CC1=CC2(O)OCCN(CCO)C2=CC1=O (stereo not given) | / | 66*
Cc1ccc(S(=O)(=O)NC(Cc2ccccc2)C(=O)NN)cc1 (stereo not given) | / | -2
Cc1ccc(N2C(=O)C(Cl)=C(NCCO)C2=O)c(C)c1 | 10 | 33*
CN1CCC(N(C)S(=O)(=O)c2ccc(NC(=O)COc3ccc([N+](=O)[O-])cc3)cc2)CC1 | / | -1
O=C1NCN(c2ccccc2)C12CCN(CCCC(c1ccc(F)cc1)c1ccc(F)cc1)CC2 | 9 | 38*
O=C(NN1C(=O)C2C(c3ccccc3)C=CC(c3ccccc3)C2C1=O)c1ccccc1 (stereo not given) | / | 10
O=C(CNC(=O)c1nc[nH]c1C(=O)N1CCc2ccccc2C1)OCc1ccccc1 | / | 0
CCN(C(=O)C1CCN(c2nc(-c3ccc(OC)cc3)no2)CC1)c1ccc(OC)cc1 | / | 7
CCOc1cc(/C=C2\C(=N)N3N=C(N4CCCCC4)SC3=NC2=O)ccc1OC(=O)c1ccco1 | / | 35*
O=C(NC(=C(Cl)Cl)S(=O)(=O)c1ccc(Cl)cc1)c1ccccc1 | 5 | 30*
CC(NC(=O)c1cccc(S(=O)(=O)N(C)C)c1)C1CC2CCC1C2 (stereo not given) | / | 4
CC1CCc2sc(C(=O)N3CCN(c4ncccn4)CC3)cc2C1 (stereo not given) | / | 1
O=C1/C(=N\S(=O)(=O)c2cccs2)C([n+]2ccc(CCCc3ccccc3)cc2)=C([O-])c2ccccc21 | -5 | 8
COC(=O)c1ccccc1NC(=O)CSc1nnc(Cc2ccc(Cl)cc2)o1 | -6 | 0
C=C(C)CSc1nc2ccccc2c(=O)n1-c1c(C)n(C)n(-c2ccccc2)c1=O | -12 | 4
CC(C)c1[nH]nc2c1C(c1cccnc1)C(C#N)=C(N)O2 (stereo not given) | 26 | 43*
C#CCSc1nc(N)c2c(n1)OC(N)=C(C#N)C2c1cccnc1 (stereo not given) | 8 | 1
SMILES | Mtb RmlCD inh | RecA splice inh
COC(=O)c1cnn(-c2nc(-c3ccccc3)cs2)c1N | / | 0
O=C(CCl)N1N=C(c2ccco2)CC1c1ccco1 (stereo not given) | / | 54*
COC(=O)CSc1nnc(COc2cccc3ccccc23)o1 | / | 6
COc1ccccc1-c1cc(C(F)(F)F)nc(N2CCCC2)n1 | -6 | /
COC(=O)CN1C(=O)C2(C(C#N)=C(N)Oc3n[nH]c(-c4cccs4)c32)c2ccccc21 (stereo not given) | 2 | 9
Oc1cc(O)c2c(c1)O[C@H](c1ccc(O)c(O)c1)[C@@H](O)C2 | / | 59*
COc1ccccc1-c1cc(C(F)(F)F)nc(S(=O)(=O)CCCC(=O)NC(C)C)n1 | / | 22
CCc1[nH]nc2c1C(Cc1ccccc1)C(C#N)=C(N)O2 (stereo not given) | 4 | 59*
COCc1[nH]nc2c1C(c1ccccc1OC)C(C#N)=C(N)O2 (stereo not given) | / | 62*
Cc1oc(-c2ccccc2Cl)nc1CN(C)C(C)c1ccon1 (stereo not given) | 9 | 1
O=c1c(C(c2ccccc2)c2c(O)sc3ccccc3c2=O)c(O)sc2ccccc12 | 19 | 29*
CCc1ccc(CNCc2ccc(F)cc2)cc1 | / | 2
COc1cccc(-n2sc3c(c2=S)-c2cc(OC)ccc2NC3(C)C)c1 | -2 | -6
CCOC(=O)c1c(NC(=O)COc2ccccc2)sc2c1CC(C)(C)NC2(C)C | -1 | -2
CN1CCN(C(=O)CCCN2C(=O)/C(=C/c3ccccc3)SC2=S)CC1 | / | 6
CC(=O)/C=C1/C(=O)Nc2ccccc21 | 17 | 62*
Cc1cccc(CS(=O)(=O)c2ncc(Cl)c(C(=O)NCc3ccccc3)n2)c1 | / | 0
Cc1ccccc1NC(=O)Nc1ccc2c(c1)OCO2 | / | -2
Cc1cc(C(=O)c2ccc(Cl)cc2)c(NC(=O)CCl)s1 | -8 | 33*
Cc1cc(C(=O)N/N=C/c2c(C)[nH]n(-c3ccccc3)c2=O)n[nH]1 | / | 55*
CC(=O)[C@@]1(O)CC[C@H]2[C@@H]3CCC4=CC(=O)CC[C@]4(C)[C@H]3CC[C@@]21C | / | 1
Cc1cccc(/C(N)=N/OC(=O)c2cccc3ccccc23)c1 | / | 3
CS/C(=C\[N+](=O)[O-])Nc1ccc(Cl)cc1 | / | 42*
CCN(CC)S(=O)(=O)c1cc(NC(=O)Cn2ncc(Cl)c(Cl)c2=O)ccc1C | 7 | 52*
Cc1ccc(NC(=O)CCl)cc1S(=O)(=O)N1CCCCCC1 | 7 | 52*
SMILES | Mtb RmlCD inh | RecA splice inh
Cc1cc(C)c2[nH]c(=O)c(CN(Cc3ccco3)C(=O)c3cccs3)cc2c1 | -4 | /
Cc1cccc(Sc2c(C=O)c3ccccc3n2C)c1 | 6 | 30*
O=c1c2ccccc2nc(-c2ccccc2)n1-c1ccccc1O | / | -1
O=c1c(N2CCOCC2)coc2ccccc12 | -8 | -7
CC1C(=O)C(C)C(c2cc(Cl)ccc2O)NC1c1cc(Cl)ccc1O (stereo not given) | / | 50*
CC1=NN(c2ccccc2)C(=O)/C1=C/c1ccc[nH]1 | -4 | -1
OCC12CO[C@@H]3c4ccccc4[C@H](OC1)N32 (stereo not given in full) | 7 | -1
O=C1CS/C(=C\[N+](=O)[O-])N1c1ccc(OC(F)(F)F)cc1 | 11 | 36*
CN1c2ccccc2C(C)(C)C12C=Nc1c(cc(N3CCOCC3)c3ccccc13)O2 (stereo not given) | -9 | 46*
Nc1cc(N)nc(SCCOc2ccccc2F)n1 | -5 | -5
COC(=O)c1ccc(CSCC(=O)Nc2cc(OC)cc(OC)c2)o1 | 0 | 1
Cc1ccc(/C=N/NC(=O)CC2N=C(Cc3ccccc3)NNC2=O)cc1 (stereo not given) | / | -1
CC(C)(C)c1ccc(C(=O)Cn2cnnc2C#N)cc1 | / | 34*
Cc1[nH]n(-c2ccccc2)c(=O)c1C=NCCc1ccccc1 | 8 | 5
CCOc1ccc(S(=O)(=O)N2CCC(C(=O)N3CCCCCC3)CC2)cc1C | / | 1
O=C(c1c[nH]c(C(=O)C(Cl)(Cl)Cl)c1)c1ccccc1F | / | 60*
